Rows were chosen to be rich in hits. Some 11% of all compounds tested hit in one or more screens of this group.
PNC assembly inh: High Content Assay for Compounds that inhibit the Assembly of the Perinucleolar Compartment; PC3M PTB-GFP, PNC prevalence imaging, 16 h; hits give low values; activity change (PNC), negative = inhibition, % at 10 µM; 3.1% of 140,000 active;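 active = readout at or below -70, meaning at least 70% loss of cells showing the perinucleolar compartment, a nuclear body marking cancer cells; inconclusive = readout between -30 and a set limit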
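Read-out is percentage of cells bearing a perinucleolar compartment, from automated 20x imaging of fixed, Hoechst-stained PC3M PTB-GFP cells. Cells were seeded 4 h, then exposed 16 h to compound (23 nl of library stock) in duplicate plates.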
HTT ATP protect: qHTS Multiplex Assay to Identify Dual Action Probes in a Cell Model of Huntington: Cytoprotection (ATP); PC12 HTT-Q103 induced, cytoprotection, ATP luminescence, 40 h; Potency, µM (titrated, usually from 56.4 µM), most hits filed as activators; 0.14% of 230,000 active; note: nearly all actives have a fitted effect of over 45% in size
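Quantitative HTS on tebufenozide-induced (100 nM) PC12 cells expressing HTTQ103 exon 1–GFP; compounds tested as a concentration series; survival measured via cellular ATP.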
HttQ103 aggreg: qHTS Multiplex Assay to Identify Dual Action Probes in a Cell Model of Huntington: Aggregate Formation (GFP); PC12 HttQ103-GFP aggregates, Acumen cytometry, 40 h; Potency, µM (highest dose often 46.1 µM), usual class: inhibitors; 1.1% of 220,000 active; AID 1688, 2009; note: nearly all actives have a fitted effect of over 60% in size
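Aggregate formation scored by laser-scanning cytometer (488 excitation, 500–530 emission) in lysed PC12 cells expressing Q103-GFP after 100 nM tebufenozide induction; library tested in dose series, with ATPLite reagent added in the multiplex.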
ALDH1A1 inh: qHTS Assay for Inhibitors of Aldehyde Dehydrogenase 1 (ALDH1A1). Aldehyde dehydrogenase 1A1 (Homo sapiens), P00352. Purified ALDH1A1, NADH fluorescence, propionaldehyde substrate. Potency, µM (titrated, usually from 75.3 µM), most hits filed as inhibitors. 7.3% of 220,000 active; active = well fitted inhibition curve with a large enough effect, not every such curve was filed as active; inconclusive = small, poorly fitted or top-dose-only effect, or another doubt; inactive = no such curve, though single readings can be large or run the other way
Target sequence (P00352 whole entry, looked up): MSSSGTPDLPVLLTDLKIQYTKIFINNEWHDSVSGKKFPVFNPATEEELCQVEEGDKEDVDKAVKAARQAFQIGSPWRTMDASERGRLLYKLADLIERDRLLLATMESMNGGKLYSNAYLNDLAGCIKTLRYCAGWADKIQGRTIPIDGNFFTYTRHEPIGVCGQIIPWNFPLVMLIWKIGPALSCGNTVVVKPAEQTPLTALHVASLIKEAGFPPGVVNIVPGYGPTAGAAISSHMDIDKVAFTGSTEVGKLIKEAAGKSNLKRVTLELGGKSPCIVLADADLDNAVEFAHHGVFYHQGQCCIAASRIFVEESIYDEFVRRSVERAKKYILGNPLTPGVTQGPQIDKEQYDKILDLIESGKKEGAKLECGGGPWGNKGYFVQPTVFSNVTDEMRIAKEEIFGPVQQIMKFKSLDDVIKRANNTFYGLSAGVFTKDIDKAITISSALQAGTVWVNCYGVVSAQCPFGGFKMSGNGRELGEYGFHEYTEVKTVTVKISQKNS
HPGD inh: qHTS Assay for Inhibitors of HPGD (15-Hydroxyprostaglandin Dehydrogenase); Potency, µM, actives largely listed as inhibitors; purified HPGD, NADH fluorescence kinetic, PGE2 substrate; 15-hydroxyprostaglandin dehydrogenase [NAD(+)] (Homo sapiens), P15428; AID 894, 2007; 4.3% of 150,000 active; active = well fitted inhibition curve with a large enough effect, not every such curve was filed as active; inconclusive = small, poorly fitted or top-dose-only effect, or another doubt; inactive = no such curve, though single readings can be large or run the other way
Target sequence (P15428 whole entry, looked up): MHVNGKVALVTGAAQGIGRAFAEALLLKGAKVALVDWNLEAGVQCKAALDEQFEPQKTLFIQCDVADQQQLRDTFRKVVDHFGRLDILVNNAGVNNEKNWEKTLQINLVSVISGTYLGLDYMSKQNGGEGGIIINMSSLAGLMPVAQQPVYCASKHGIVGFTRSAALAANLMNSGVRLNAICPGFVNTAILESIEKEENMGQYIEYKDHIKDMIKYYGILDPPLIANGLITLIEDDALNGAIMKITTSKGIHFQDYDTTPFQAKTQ
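20 nM HPGD preincubated 15 min at room temperature with compound in 50 mM Tris-HCl pH 8, 0.01% Tween 20. Started with 1 mM NAD+ and 30 uM prostaglandin E2; NADH fluorescence (360/450 nm) read 5 times over 30-s intervals, last minus first.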
CBFb-RUNX1 inh: qHTS Assay for Compounds Blocking the Interaction Between CBF-beta and RUNX1 for the Treatment of Acute Myeloid Leukemia; AlphaScreen CBFb-His/RUNX1-biotin binding, biochemical; AID 1477, 2009; 230,000 tested, under 10 active; Potency, µM (highest dose often 59.8 µM), usual class: inhibitors; Runt-related transcription factor 1 (Homo sapiens) + Core-binding factor subunit beta …
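AlphaScreen proximity signal reports loss of binding between His-tagged CBF-beta and biotin-labelled RUNX1, each at 30 nM. Proteins are pre-associated for 20 minutes, compounds added for 15 minutes, then beads for 90 minutes, all at ambient temperature.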
Hits are given with their value; [ ] = remark or other dose. Unless noted, calls come from the whole dose curve; as a rule, active = well fitted curve in the direction sought with a large enough effect; inconclusive = small, poorly fitted or top-dose-only effect, or another doubt; inactive = no such curve, though single readings can be large; an effect the other way counts as inactive or inconclusive.

How did COC(=O)[C@@]1(Cc2ccccc2)[C@H]2c3cc(C(=O)N4CCCC4)n(Cc4nc5ccccc5[nH]4)c3C[C@H]2CN1C(=O)c1ccccc1 do in these assays?
HTT ATP protect: inactive; ALDH1A1 inh: inactive; HPGD inh: inactive; CBFb-RUNX1 inh: inactive

Results for CC1(CC(=O)N/N=C/c2cc([N+](=O)[O-])c(O)cc2O)OCCO1 ?
HttQ103 aggreg: inactive; ALDH1A1 inh: inconclusive; CBFb-RUNX1 inh: inconclusive

How did CC1(C)Cc2nc3oc4c(N(CCO)Cc5ccccc5)ncnc4c3cc2CO1 do in these assays?
PNC assembly inh: inactive; HTT ATP protect: inactive[10 µM]; HttQ103 aggreg: inconclusive; ALDH1A1 inh: inconclusive; HPGD inh: inconclusive; CBFb-RUNX1 inh: inactive

What do the screens show for `CCOc1ccc(C2=CS/C(=C(\C#N)c3nnc4n3CCCCC4)N2CC)cc1`?
PNC assembly inh: inconclusive; HTT ATP protect: inactive[10 µM]; HttQ103 aggreg: inactive; ALDH1A1 inh: inconclusive; HPGD inh: inconclusive; CBFb-RUNX1 inh: inactive

Results for Cc1[nH]c2ccccc2c1Cc1nnc(SCCC#N)o1 ?
PNC assembly inh: -100; HTT ATP protect: inconclusive; HttQ103 aggreg: inactive; ALDH1A1 inh: inactive; HPGD inh: inactive; CBFb-RUNX1 inh: inactive

Results for Cc1nnc(SCC(=O)Nc2ccc3c(c2)OCO3)[nH]c1=O ?
HTT ATP protect: inactive; HttQ103 aggreg: inactive; ALDH1A1 inh: inactive; CBFb-RUNX1 inh: inactive

What do the screens show for `c1cc2c3c(cccc3c1)NC1(CCCCC1)N2`?
PNC assembly inh: inactive; HTT ATP protect: inactive; HttQ103 aggreg: inactive; ALDH1A1 inh: inactive; HPGD inh: inactive; CBFb-RUNX1 inh: inactive

How did Cc1ccc(S(=O)(=O)CCSc2n[nH]c(=O)n2-c2ccccc2)cc1 do in these assays?
HTT ATP protect: inactive[10 µM]; HttQ103 aggreg: inactive[9.22 µM]; ALDH1A1 inh: 20µM; CBFb-RUNX1 inh: inactive

What do the screens show for `CC(CN(C)C)NC(=O)c1ccc(Cc2nc3ccccc3[nH]2)cc1` (configuration not stated)?
ALDH1A1 inh: inactive; HPGD inh: inactive

How did COC(=O)CSc1[nH]c2cc(C)ccc2c1[N+](=O)[O-] do in these assays?
HTT ATP protect: inactive[10 µM]; HttQ103 aggreg: inactive[9.22 µM]; ALDH1A1 inh: inactive; CBFb-RUNX1 inh: inactive

What do the screens show for `CC(C)c1noc2ncc(C(=O)c3cc(Cl)cc(Cl)c3O)cc12`?
PNC assembly inh: inactive; HTT ATP protect: inactive; HttQ103 aggreg: 11µM; ALDH1A1 inh: inactive; HPGD inh: inactive; CBFb-RUNX1 inh: inactive

How did C#CCCCO/N=C1/C[C@@H](O)[C@@H](O)[C@@H]2[C@@H]3C(=O)N(Cc4ccc5c(c4)OCO5)C(=O)[C@H]3CC[C@@H]12 do in these assays?
HTT ATP protect: inactive[10 µM]; ALDH1A1 inh: inactive[13.5 µM]; CBFb-RUNX1 inh: inactive[13.1 µM]

Results for COc1cc(C)nc(Nc2nc(C)c(C(C)=O)s2)n1 ?
PNC assembly inh: inactive; HTT ATP protect: inactive; HttQ103 aggreg: inactive; ALDH1A1 inh: 1.6µM; CBFb-RUNX1 inh: inactive

How did Cc1ccn2cc(-c3ccc(NS(=O)(=O)c4ccccc4)cc3)nc2c1 do in these assays?
PNC assembly inh: inactive; HttQ103 aggreg: inactive; ALDH1A1 inh: inactive; HPGD inh: 22.4µM; CBFb-RUNX1 inh: inactive

Results for O=c1c(-c2ccccc2)nc2cnc(N3CCOCC3)nc2n1Cc1cccs1 ?
HTT ATP protect: inactive; ALDH1A1 inh: inconclusive

What do the screens show for `CC(=O)OC[C@H]1O[C@@H](ON=C(C)C)[C@H](OC(C)=O)[C@@H](OC(C)=O)[C@H]1OC(C)=O`?
HTT ATP protect: inactive[10 µM]; ALDH1A1 inh: inactive[13.5 µM]; CBFb-RUNX1 inh: inactive[13.1 µM]

What do the screens show for `N[C@@H](COC(c1cccc(F)c1)c1ccccc1OCc1ccccc1)C(=O)O` (some centres not stated)?
CBFb-RUNX1 inh: inactive

How did CCSC1=N/C(=C/c2ccsc2)C(=O)N1c1ccccc1 do in these assays?
PNC assembly inh: inactive; HTT ATP protect: inactive[10 µM]; HttQ103 aggreg: inactive; ALDH1A1 inh: inconclusive; HPGD inh: inactive; CBFb-RUNX1 inh: inconclusive

Results for Cc1cccc(NC(=S)N=Nc2c(O)[nH]c3ccccc23)c1 ?
PNC assembly inh: inconclusive; HttQ103 aggreg: 4µM; ALDH1A1 inh: inactive; HPGD inh: inactive; CBFb-RUNX1 inh: inconclusive

Results for O=C(CCCCn1c(=O)c2ccccc2n(Cc2ccc(F)cc2)c1=O)NCc1ccco1 ?
PNC assembly inh: inactive; HTT ATP protect: inactive[10 µM]; HttQ103 aggreg: 1µM; ALDH1A1 inh: inactive; HPGD inh: inactive; CBFb-RUNX1 inh: inactive

What do the screens show for `COc1ccc(CC(=O)NNC(=S)NCC2CC2)cc1OC`?
HTT ATP protect: inactive[10 µM]; HttQ103 aggreg: inactive[9.22 µM]; CBFb-RUNX1 inh: inactive

Results for Cn1c(C(=O)N2CCCCCC2)cc2c(=O)n(C)c3ccccc3c21 ?
PNC assembly inh: inconclusive; HTT ATP protect: inactive; HttQ103 aggreg: inactive; ALDH1A1 inh: inconclusive; HPGD inh: 2.82µM; CBFb-RUNX1 inh: inactive

What do the screens show for `CC(=O)Oc1ccc2occ(C(=O)c3cccs3)c2c1`?
PNC assembly inh: inactive; HTT ATP protect: inactive; HttQ103 aggreg: inactive; ALDH1A1 inh: inactive; HPGD inh: inactive; CBFb-RUNX1 inh: inactive

Results for CC(C)c1ccc(C2NC(=S)NC3=C2C(=O)CC(C)(C)C3)cc1 (configuration not stated) ?
PNC assembly inh: inactive; HTT ATP protect: inactive[10 µM]; HttQ103 aggreg: inactive; ALDH1A1 inh: 2µM; HPGD inh: inactive; CBFb-RUNX1 inh: inactive

How did O=C(NC(c1ccccc1)c1ccccc1)c1cccc(S(=O)(=O)NCc2ccccc2)c1 do in these assays?
PNC assembly inh: inactive; HTT ATP protect: inactive[10 µM]; HttQ103 aggreg: inactive; ALDH1A1 inh: 4.47µM; HPGD inh: inactive; CBFb-RUNX1 inh: inactive

What do the screens show for `N#Cc1ccc(CN2CCC3(CC2)CCN(C(=O)c2ccncc2)CC3)cc1`?
HTT ATP protect: inactive; ALDH1A1 inh: inactive; HPGD inh: inactive

How did CC(=O)Nc1ccc(S(=O)(=O)Oc2ccc(C(=S)N3CCC(O)CC3)cc2)cc1 do in these assays?
PNC assembly inh: inactive; HTT ATP protect: inactive[10 µM]; HttQ103 aggreg: inactive; ALDH1A1 inh: inactive; HPGD inh: 32µM; CBFb-RUNX1 inh: inactive

High-throughput results: PubChem BioAssay, National Center for Advancing Translational Sciences (NCATS)
